Records with an inconclusive call do not appear. Unmarked numbers belong to inactive results. Active and inactive are the calls of the source. Calls follow the shape of the dose curve; as a rule, active = well fitted curve in the direction sought with a large enough effect; inconclusive = small, poorly fitted or top-dose-only effect, or another doubt; inactive = no such curve, though single readings can be large; an effect the other way counts as inactive or inconclusive.

Results on seven compounds are retold here after PubChem BioAssay (NCATS).

Experiment [1] is described as follows: BET inhibitor-based combinations targeting novel dependencies in MECOM-rearranged (r) AML: SET-2 cell line (AID 2202231). Also: nearly all actives have a fitted effect of over 35% in size.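 As to viability: plate controls were DMSO treated cells for no effect and wells without cells for full effect.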 Conditions: SET-2 AML cells viability, CellTiter-Glo luminescence, 48 h; viability: stronger effect = lower value, concentration not given here. In short, it runs like this:
(§1)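 AML cell lines seeded at 500 cells/well, treated with 11-point dose curves for 48 h. Viability by CellTiter-Glo luminescence, normalised to DMSO and empty wells; activity expressed as AUC and per-cell-line Z-transformed AUC.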
Background: ATP-based viability assays read luminescence as a measure of living cells.

A short description of experiment [2]: BET inhibitor-based combinations targeting novel dependencies in MECOM-rearranged (r) AML: OCI-AML3 cell line (AID 2202232). Also: nearly all actives have a fitted effect of over 35% in size. Conditions: CellTiter-Glo luminescence, 48 h; Potency: OCI-AML3 viability; series mostly up to 46 µM. In a few lines: as §1
Experiment [3] is described as follows: BET inhibitor-based combinations targeting novel dependencies in MECOM-rearranged (r) AML: MV-4-11 cell line (AID 2202233). Also: nearly all actives have a fitted effect of over 45% in size. To be noted: MV-4-11 AML viability, CellTiter-Glo luminescence, 48 h; series mostly up to 46 µM. In a few lines: (§2)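 Cells at 500/well were exposed for 48 hr to MIPE v5.0 drugs as 11-point dose curves. Viability was read by CellTiter-Glo luminescence and normalized to DMSO and empty-well controls. Activity was expressed as AUC and per-cell-line Z-AUC.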

The nature of experiment [4]: BET inhibitor-based combinations targeting novel dependencies in MECOM-rearranged (r) AML: HNT-34 cell line (AID 2202234). Also: nearly all actives have a fitted effect of over 35% in size. To be noted: HNT-34 AML viability, CellTiter-Glo luminescence, 48 h; series mostly up to 46 µM. In short, it runs like this:
as §2

Experiment [5] is described as follows: BET inhibitor-based combinations targeting novel dependencies in MECOM-rearranged (r) AML: UCSD-AML1 cell line (AID 2202235). Also: nearly all actives have a fitted effect of over 40% in size. To be noted: UCSD-AML1 AML cells viability, CellTiter-Glo, 48 h; series mostly up to 46 µM. In a few lines:
as §2

Experiment [6] is described as follows: BET inhibitor-based combinations targeting novel dependencies in MECOM-rearranged (r) AML: AML-191 cell line (AID 2202236; also: nearly all actives have a fitted effect of over 35% in size). To be noted: AML-191 viability, CellTiter-Glo luminescence, 48 h; series mostly up to 46 µM. In short, it runs like this: as §1
Experiment [7] can be described thus: BET inhibitor-based combinations targeting novel dependencies in MECOM-rearranged (r) AML: AML-194 cell line (AID 2202237; also: nearly all actives have a fitted effect of over 40% in size). Conditions: AML-194 (MECOM-r AML) viability, CellTiter-Glo, 48 h; series mostly up to 46 µM. In short, it runs like this:
as §1
Potency is read from the fitted curve at half-maximal effect.

As for `CCC(=O)NC[C@H](Cc1ccc(OCCc2nc(-c3ccccc3)oc2C)cc1)N/C(C)=C\C(=O)c1ccc(C(F)(F)F)cc1`, the viability in experiment [1] is 111%. Moreover, the figures for the Potency in experiment [2] and in experiment [3] were 20.9 µM (active) and 23.5 µM (active), respectively.

For `Clc1ccc(-c2nc3sccn3c2/C=N/OCc2ccc(Cl)c(Cl)c2)cc1`, the viability in experiment [1] is 112%. Moreover, the Potency result in experiment [2], in experiment [3], in experiment [4], in experiment [5], in experiment [6] and in experiment [7] was “inactive” throughout.

On to `CC(=O)OCC(=O)[C@@]12OC(C)(C)O[C@@H]1C[C@H]1[C@@H]3C[C@H](F)C4=CC(=O)C=C[C@]4(C)[C@@]3(F)[C@@H](O)C[C@@]12C`, for which the viability in experiment [1] is 105%. For the same compound, the Potency result in experiment [2], in experiment [3], in experiment [4], in experiment [5] and in experiment [6] was “inactive” each time.

In the case of `COc1cc(/C=C/C(=O)CC(=O)/C=C/c2ccc(O)c(OC)c2)ccc1O`, the Potency in experiment [1] was 20.9 µM (active); in experiment [2], 8.33 µM (active); in experiment [3], 3.32 µM (active); in experiment [4], 14.8 µM (active); in experiment [5] it was 13.2 µM (active); in experiment [6], 16.6 µM (active). Moreover, the Potency in experiment [7] is 18.6 µM (active).

As for `CC(C)OC(=O)[C@H](C)N[P@](=O)(OC[C@H]1O[C@@H](n2ccc(=O)[nH]c2=O)[C@](C)(F)[C@@H]1O)Oc1ccccc1`, in experiment [1], the viability is 107%. Further, the Potency entry in experiment [2], in experiment [3], in experiment [4], in experiment [5] and in experiment [6] was “inactive” throughout.

On to `Cc1cc(-n2c(=O)ccc3cnc4[nH]ccc4c32)ccc1F`, for which, in experiment [1], the viability is 115%. In addition, the Potency entry in experiment [2] and in experiment [4] was “inactive” in each case. Further, the Potency in experiment [3] was 16.6 µM (active); in experiment [5], 18.6 µM (active); in experiment [6], 20.9 µM (active).

For `CN(C)CCCN=c1c2ccccc2n(C)c2[nH]c(=O)n(C)c(=O)c12`, the Potency in experiment [1] is 23.5 µM (active); in experiment [2], 18.6 µM (active); in experiment [3] it was 9.34 µM (active); in experiment [4], 23.5 µM (active); in experiment [5], 26.3 µM (active); in experiment [6], 18.6 µM (active).

The term viability denotes a read-out of living cells in per cent, often relative to untreated cells.
